Results on seven sequences are retold here after publication PMC7862700, “An all-to-all approach to the identification of sequence-specific readers for epigenetic DNA modifications on cytosine”.

What all share (assay): DAPPL (digital affinity profiling via proximity ligation, sequencing); 10 mM Tris-HCl pH 7.5, 50 mM NaCl, 1 mM DTT, 4% glycerol, room temperature, 30 min; GST-TFs on glutathione beads, 16-mer random dsDNA library, 0.1% formaldehyde crosslink after washing; high values mean tight binding
What all share (conditions): protein: recombinant; tags: N-terminal GST; dsDNA, one strand shown

One assay addresses T1, FLI1 (Homo sapiens, UniProt Q01543 1-452).
T1 sequence: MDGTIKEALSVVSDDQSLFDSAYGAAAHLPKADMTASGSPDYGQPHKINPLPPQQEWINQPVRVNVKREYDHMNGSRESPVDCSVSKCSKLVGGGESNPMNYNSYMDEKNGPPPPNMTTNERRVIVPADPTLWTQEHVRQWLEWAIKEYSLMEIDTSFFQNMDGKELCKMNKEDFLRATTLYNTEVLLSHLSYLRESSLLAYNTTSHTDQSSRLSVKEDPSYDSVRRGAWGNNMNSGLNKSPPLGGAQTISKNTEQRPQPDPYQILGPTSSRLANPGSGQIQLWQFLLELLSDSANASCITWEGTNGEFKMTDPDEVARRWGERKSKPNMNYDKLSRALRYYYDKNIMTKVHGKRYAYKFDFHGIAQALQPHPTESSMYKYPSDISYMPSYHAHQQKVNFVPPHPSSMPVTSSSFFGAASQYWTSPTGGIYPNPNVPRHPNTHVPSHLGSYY
A digest of the protocol:
(§1)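 Sequencing on an Illumina NextSeq500 followed washing, crosslinking with 0.1% formaldehyde, proximity ligation (BsaI/T4 ligase, 1 h, 37 °C) and PCR amplification of pools that had been incubated for 30 min at room temperature with 200 nmole of a random double-stranded 16-mer DNA library in Tris/NaCl/DTT/glycerol buffer. Each pool held DNA-barcoded human transcription factors, expressed in yeast as GST fusions and captured on glutathione beads, plus a tag-only sample. Binding signal is a hexamer's read frequency for a factor divided by its frequency in the tag-only sample.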

The next assay addresses T2, ELK1 (Homo sapiens, UniProt P19419 1-428).
T2 sequence: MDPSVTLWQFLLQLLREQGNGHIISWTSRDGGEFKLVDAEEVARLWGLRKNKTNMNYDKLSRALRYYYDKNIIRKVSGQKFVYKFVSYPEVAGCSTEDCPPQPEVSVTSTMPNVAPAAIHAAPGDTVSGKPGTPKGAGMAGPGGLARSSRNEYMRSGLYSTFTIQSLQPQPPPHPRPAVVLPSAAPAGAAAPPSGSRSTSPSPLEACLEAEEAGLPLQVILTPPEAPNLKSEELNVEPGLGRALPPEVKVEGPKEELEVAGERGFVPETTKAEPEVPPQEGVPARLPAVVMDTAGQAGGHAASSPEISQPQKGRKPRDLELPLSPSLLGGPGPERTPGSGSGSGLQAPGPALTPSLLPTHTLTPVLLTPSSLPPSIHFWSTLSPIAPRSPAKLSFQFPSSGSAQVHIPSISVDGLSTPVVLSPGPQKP
A digest of the protocol: as §1

In the next assay the target is T3, GABPA (Homo sapiens, UniProt Q06546 1-454).
T3 sequence: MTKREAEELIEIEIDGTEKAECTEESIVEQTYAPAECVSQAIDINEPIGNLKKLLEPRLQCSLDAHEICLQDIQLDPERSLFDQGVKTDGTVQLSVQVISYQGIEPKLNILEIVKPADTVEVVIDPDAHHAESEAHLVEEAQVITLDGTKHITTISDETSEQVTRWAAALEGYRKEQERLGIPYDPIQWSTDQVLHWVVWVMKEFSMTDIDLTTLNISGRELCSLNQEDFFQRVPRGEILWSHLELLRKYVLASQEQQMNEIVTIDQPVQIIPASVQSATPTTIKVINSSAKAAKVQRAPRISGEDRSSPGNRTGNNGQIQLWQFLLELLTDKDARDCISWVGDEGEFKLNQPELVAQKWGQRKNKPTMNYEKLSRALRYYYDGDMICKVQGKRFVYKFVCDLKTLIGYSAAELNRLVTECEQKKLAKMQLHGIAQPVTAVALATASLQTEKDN
The essentials: as §1

In a further assay the target is T4, ERG (Homo sapiens, UniProt P11308 1-479).
T4 sequence: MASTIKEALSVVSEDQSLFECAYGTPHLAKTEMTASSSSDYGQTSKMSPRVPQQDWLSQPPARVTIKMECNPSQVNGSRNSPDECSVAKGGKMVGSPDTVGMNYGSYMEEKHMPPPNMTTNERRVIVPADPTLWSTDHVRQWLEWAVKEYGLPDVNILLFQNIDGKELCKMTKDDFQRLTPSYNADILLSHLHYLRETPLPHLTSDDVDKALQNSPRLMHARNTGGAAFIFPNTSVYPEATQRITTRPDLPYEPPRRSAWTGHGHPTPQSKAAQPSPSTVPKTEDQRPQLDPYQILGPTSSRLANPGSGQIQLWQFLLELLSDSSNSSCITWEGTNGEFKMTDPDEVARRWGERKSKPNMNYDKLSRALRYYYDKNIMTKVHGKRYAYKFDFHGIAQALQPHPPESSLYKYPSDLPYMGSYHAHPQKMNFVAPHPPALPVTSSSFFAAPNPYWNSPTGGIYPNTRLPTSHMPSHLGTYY
A digest of the protocol: as §1

In a further assay the target is ELF1 (Homo sapiens, UniProt P32519 1-619). The essentials: as §1
Another assay deals with T5, EHF (Homo sapiens, UniProt Q9NZC4 1-300).
T5 sequence: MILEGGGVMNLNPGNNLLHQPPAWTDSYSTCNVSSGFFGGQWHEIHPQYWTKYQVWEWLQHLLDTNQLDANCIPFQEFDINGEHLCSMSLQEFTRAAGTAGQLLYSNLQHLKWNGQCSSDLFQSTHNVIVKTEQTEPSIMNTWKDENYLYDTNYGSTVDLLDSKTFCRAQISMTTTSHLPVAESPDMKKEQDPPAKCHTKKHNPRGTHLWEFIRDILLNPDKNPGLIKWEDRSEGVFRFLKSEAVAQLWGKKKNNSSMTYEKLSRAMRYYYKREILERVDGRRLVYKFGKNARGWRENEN
The essentials: as §1

In the next assay the target is SPI1 (Homo sapiens, UniProt P17947 1-270). The essentials: as §1
In another assay the target is SPIB (Homo sapiens, UniProt Q01892 1-262). The essentials:
as §1

A further assay deals with T6, ELK3 (Homo sapiens, UniProt P41970 1-407).
T6 sequence: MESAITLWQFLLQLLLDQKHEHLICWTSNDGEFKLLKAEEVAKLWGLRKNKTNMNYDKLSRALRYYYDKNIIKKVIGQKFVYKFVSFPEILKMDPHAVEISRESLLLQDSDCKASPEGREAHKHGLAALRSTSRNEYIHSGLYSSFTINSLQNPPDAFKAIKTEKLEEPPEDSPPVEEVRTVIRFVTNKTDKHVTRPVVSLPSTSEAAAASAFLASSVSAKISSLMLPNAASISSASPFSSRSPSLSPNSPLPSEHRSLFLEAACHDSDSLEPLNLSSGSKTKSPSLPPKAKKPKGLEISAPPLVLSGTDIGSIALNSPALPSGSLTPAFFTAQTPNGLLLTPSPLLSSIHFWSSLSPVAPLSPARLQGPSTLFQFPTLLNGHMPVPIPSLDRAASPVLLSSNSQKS
A digest of the protocol:
as §1

SPIB, sequence (Q01892 whole entry): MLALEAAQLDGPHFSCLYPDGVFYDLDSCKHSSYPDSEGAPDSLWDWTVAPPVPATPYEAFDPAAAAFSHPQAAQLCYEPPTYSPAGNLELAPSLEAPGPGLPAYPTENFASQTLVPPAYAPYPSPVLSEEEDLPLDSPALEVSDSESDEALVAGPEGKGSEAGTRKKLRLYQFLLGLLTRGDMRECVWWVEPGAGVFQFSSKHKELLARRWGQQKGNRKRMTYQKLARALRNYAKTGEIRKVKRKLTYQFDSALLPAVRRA
ELF1, sequence (P32519 whole entry): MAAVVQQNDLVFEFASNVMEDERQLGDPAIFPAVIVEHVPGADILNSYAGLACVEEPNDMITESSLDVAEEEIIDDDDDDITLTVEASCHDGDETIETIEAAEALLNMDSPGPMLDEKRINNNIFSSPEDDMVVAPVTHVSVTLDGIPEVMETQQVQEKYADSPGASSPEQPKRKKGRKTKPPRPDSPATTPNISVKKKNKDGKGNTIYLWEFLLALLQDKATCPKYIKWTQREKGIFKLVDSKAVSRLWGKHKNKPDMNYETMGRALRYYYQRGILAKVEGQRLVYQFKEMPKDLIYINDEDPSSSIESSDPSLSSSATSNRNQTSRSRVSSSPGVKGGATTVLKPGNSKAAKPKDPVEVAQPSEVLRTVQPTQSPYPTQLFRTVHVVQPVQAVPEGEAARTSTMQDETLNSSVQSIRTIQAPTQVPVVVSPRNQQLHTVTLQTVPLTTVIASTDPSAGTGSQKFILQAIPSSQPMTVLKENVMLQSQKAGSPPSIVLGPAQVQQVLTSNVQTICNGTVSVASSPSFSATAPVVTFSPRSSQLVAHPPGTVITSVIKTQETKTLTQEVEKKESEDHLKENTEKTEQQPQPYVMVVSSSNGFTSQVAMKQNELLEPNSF

With ATGTCT, the binding signal was 1.21 fold enrichment (6-mer frequency, TF over GST control) in the assay with FLI1; 1.28 fold enrichment (6-mer frequency, TF over GST control) with ELK1; 1.36 fold enrichment (6-mer frequency, TF over GST control) with GABPA; 1.22 fold enrichment (6-mer frequency, TF over GST control) with ERG; 1.29 fold enrichment (6-mer frequency, TF over GST control) with ELF1; 1.13 fold enrichment (6-mer frequency, TF over GST control) with EHF. The binding signal in the assay with SPI1 was 1.32 fold enrichment (6-mer frequency, TF over GST control); in the assay with SPIB, 1.3 fold enrichment (6-mer frequency, TF over GST control); in the assay with ELK3, 1.18 fold enrichment (6-mer frequency, TF over GST control).
ATTACC: the binding signal was 1.22 fold enrichment (6-mer frequency, TF over GST control) with FLI1; 1.13 fold enrichment (6-mer frequency, TF over GST control) with ELK1; 1.16 fold enrichment (6-mer frequency, TF over GST control) with GABPA; 1.26 fold enrichment (6-mer frequency, TF over GST control) with ERG; 1.23 fold enrichment (6-mer frequency, TF over GST control) with ELF1; 1.4 fold enrichment (6-mer frequency, TF over GST control) with EHF. The binding signal was 1.16 fold enrichment (6-mer frequency, TF over GST control) with SPI1; 1.36 fold enrichment (6-mer frequency, TF over GST control) with SPIB; 1.26 fold enrichment (6-mer frequency, TF over GST control) with ELK3.
With CGATTT, the binding signal with FLI1 is 1.23 fold enrichment (6-mer frequency, TF over GST control); in the assay with ELK1, 1.08 fold enrichment (6-mer frequency, TF over GST control); in the assay with GABPA it was 1.08 fold enrichment (6-mer frequency, TF over GST control); with ERG, 1.17 fold enrichment (6-mer frequency, TF over GST control); with ELF1, 1.09 fold enrichment (6-mer frequency, TF over GST control); in the assay with EHF, 1.26 fold enrichment (6-mer frequency, TF over GST control). In addition, the binding signal was 1.09 fold enrichment (6-mer frequency, TF over GST control) in the assay with SPI1; 1.1 fold enrichment (6-mer frequency, TF over GST control) with SPIB; 1.04 fold enrichment (6-mer frequency, TF over GST control) in the assay with ELK3.
Turning to CTATGC, the binding signal was 1.41 fold enrichment (6-mer frequency, TF over GST control) with FLI1; 1.56 fold enrichment (6-mer frequency, TF over GST control) with ELK1; 1.53 fold enrichment (6-mer frequency, TF over GST control) with GABPA; 1.39 fold enrichment (6-mer frequency, TF over GST control) in the assay with ERG; 1.47 fold enrichment (6-mer frequency, TF over GST control) in the assay with ELF1; 1.31 fold enrichment (6-mer frequency, TF over GST control) with EHF. The binding signal with SPI1 is 1.38 fold enrichment (6-mer frequency, TF over GST control); in the assay with SPIB it was 1.48 fold enrichment (6-mer frequency, TF over GST control); with ELK3, 1.4 fold enrichment (6-mer frequency, TF over GST control).
Turning to CTTCGC, the binding signal in the assay with FLI1 is 1.43 fold enrichment (6-mer frequency, TF over GST control); with ELK1, 1.56 fold enrichment (6-mer frequency, TF over GST control); with GABPA, 1.5 fold enrichment (6-mer frequency, TF over GST control); with ERG, 1.53 fold enrichment (6-mer frequency, TF over GST control); with ELF1, 1.46 fold enrichment (6-mer frequency, TF over GST control); with EHF, 1.32 fold enrichment (6-mer frequency, TF over GST control). In addition, the binding signal with SPI1 is 1.42 fold enrichment (6-mer frequency, TF over GST control); with SPIB, 1.6 fold enrichment (6-mer frequency, TF over GST control); with ELK3 it was 1.7 fold enrichment (6-mer frequency, TF over GST control).
As for ATGTTT, the binding signal was 1.48 fold enrichment (6-mer frequency, TF over GST control) in the assay with FLI1; 1.37 fold enrichment (6-mer frequency, TF over GST control) with ELK1; 1.36 fold enrichment (6-mer frequency, TF over GST control) with GABPA; 1.39 fold enrichment (6-mer frequency, TF over GST control) with ERG; 1.41 fold enrichment (6-mer frequency, TF over GST control) with ELF1; 1.41 fold enrichment (6-mer frequency, TF over GST control) with EHF. Further, the binding signal with SPI1 is 1.33 fold enrichment (6-mer frequency, TF over GST control); with SPIB, 1.38 fold enrichment (6-mer frequency, TF over GST control); with ELK3 it was 1.43 fold enrichment (6-mer frequency, TF over GST control).
As for TACGCT, the binding signal was 1.3 fold enrichment (6-mer frequency, TF over GST control) with FLI1; 1.26 fold enrichment (6-mer frequency, TF over GST control) with ELK1; 1.4 fold enrichment (6-mer frequency, TF over GST control) in the assay with GABPA; 1.34 fold enrichment (6-mer frequency, TF over GST control) with ERG; 1.34 fold enrichment (6-mer frequency, TF over GST control) with ELF1; 1.25 fold enrichment (6-mer frequency, TF over GST control) with EHF. Moreover, the binding signal in the assay with SPI1 is 1.31 fold enrichment (6-mer frequency, TF over GST control); in the assay with SPIB it was 1.18 fold enrichment (6-mer frequency, TF over GST control); in the assay with ELK3 it was 1.36 fold enrichment (6-mer frequency, TF over GST control).
